Only some compounds are listed: those with a hit (about 3.6% of all), similar ones and a draw of the others.
Myeloid diff MLP: promotes myeloid progenitor differentiation; ER-HoxA9 myeloid progenitors, lysozyme-GFP differentiation, flow cytometry; calls only at 10 µM; actives 1% (n = 360,000);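 active = normalized GFP-positive differentiation at or above the plate's own cutoff, the solvent-only control mean plus 3 SD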;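 also: cells exposed to compound for four days before flow analysis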
CRFR2-BP antag: antagonists of CRF-binding protein/CRF-R2 receptor complex; HEK293 CRF-R2/CRF-BP, CRF-induced calcium fluorescence; inhibition, % at 11.8 µM; actives 0.59% (n = 350,000);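 active = inhibition of the ligand-induced calcium signal above about 50% at the single tested concentration, limit read from the data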
CendR NRP1 mod: NRP-1/CendR interaction modulation; FAM-RPARPAR peptide binding to NRP-1, fluorescence polarization; O14786; actives 0.85% (n = 360,000); inhibition, % at 25 µM;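 active = inhibition or corrected inhibition above about 18%, plus a signal ratio from 0.5 to 1.5, limit read from the data, passing the limit was not always enough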
NadD block: blocks S. aureus nicotinate mononucleotide adenylyltransferase; actives 0.78% (n = 360,000); AID 602399; purified NadD enzyme, colorimetric absorbance read-out; inhibition, % at 20 µM; in the data active = inhibition above about 26%
FAS-TE inh: FAS thioesterase (human) inhibition; actives 0.67% (n = 360,000); AID 602261; inhibition, % at 15 µM; recombinant FAS-TE, OMFH fluorogenic substrate, fluorescence endpoint; P49327;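 active = compounds whose normalised, plate-corrected inhibition of enzyme fluorescence in the single-dose primary screen is 50% or more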
FAS-TE conf: FAS thioesterase (human) inhibition, confirmation; shares compounds with FAS-TE inh; recombinant FAS-TE, OMFH fluorogenic substrate, fluorescence; actives 45% (n = 2,300); inhibition, % at 15 µM;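 active = compounds inhibiting the enzyme by at least 50% at 15 µM in any one of the replicates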
A number is an active result; . = inactive; ? = inconclusive; / = no result shown; + = active, no number.

SMILES	Myeloid diff MLP	CRFR2-BP antag	CendR NRP1 mod	NadD block	FAS-TE inh	FAS-TE conf
COc1ccccc1NS(=O)(=O)c1cc(NC(=O)c2sccc2C)ccc1N1CCCC1	.	.	.	.	58	.
O=C(COC(=O)/C=C/c1ccccc1[N+](=O)[O-])NC(=O)NC1CCCC1	.	.	.	.	.	/
Fc1ccc(C2=NN(c3ccccc3)C(c3ccco3)C2)cc1 (stereo not drawn)	.	.	.	.	.	/
COc1cccc(-c2n[nH]nc2C2=CC(=O)C[C@H](c3ccc(F)cc3)C2)c1	.	.	.	.	.	/
CCN(CC)c1ccc2c(C)c(Cl)c(=O)oc2c1	.	.	.	.	.	/
O=S(=O)(c1ccccc1)c1nnn2c1nc(NC1CCN(Cc3ccccc3)CC1)c1cc(Cl)ccc12	?	.	.	.	80	.
COc1ccc(NC(=O)C(Sc2nnc(-c3ccncc3)n2-c2ccccc2C)c2ccccc2)cc1Cl (stereo not drawn)	.	.	.	.	55.7	.
CC(C)(C)c1ccc(OCCC(=O)OCC(=O)NCc2ccccc2)cc1	.	.	.	.	65	67
COc1ccc(C(CNC(=O)CNC(=O)c2cccc(C)c2)N2CCCCC2)cc1 (stereo not drawn)	.	.	.	.	.	/
CCN(CC)S(=O)(=O)c1ccc(-n2cnnn2)c(C)c1	.	.	.	.	.	/
CCOC(=O)C1(Cc2ccc(OC)cc2)CCN(S(C)(=O)=O)CC1	.	.	.	.	.	/
O=C(CN1CC(c2ccccc2)CC1=O)N/N=C/c1cc(Br)ccc1O (stereo not drawn)	.	.	.	.	69.1	85.1
O=S(=O)(c1ccccc1)c1nnn2c1nc(NC1CCN(Cc3ccccc3)CC1)c1ccccc12	+	.	.	.	82	79
COc1cccc(C2=NN(C(=O)c3ccccc3)C(O)(C(F)(F)F)C2)c1 (stereo not drawn)	.	.	.	.	.	/
CCN(CC)C(=O)C1CCCN(c2ccc([N+](=O)[O-])cc2/C=N/NC(=O)c2ccc([N+](=O)[O-])cc2)C1 (stereo not drawn)	.	.	.	.	.	/
Cc1ccc(N2C(=O)N3[C@H](c4ccc(Cl)cc4)[C@@H]4C(=O)N(C5CCCCC5)C(=O)[C@@H]4[C@]3(Cc3ccccc3)C2=O)cc1	.	.	.	.	93	.
CC(NC(=O)COC(=O)c1cc([N+](=O)[O-])ccc1N1CCOCC1)c1ccccc1 (stereo not drawn)	.	.	.	.	73	85
Cc1nnc2n(Cc3ccccc3)c(=O)c3c4c(sc3n12)COC(C(C)C)C4 (stereo not drawn)	.	.	.	.	54.7	.
COC(=O)c1cc([N+](=O)[O-])c(-n2cncn2)c([N+](=O)[O-])c1	.	.	.	.	57	.
COc1ccc(CN2[C@@H](CC(C)=O)c3ccc(/C=C/C(C)=O)cc3S2(=O)=O)cc1	.	.	.	.	.	/
C=CCn1c(=S)[nH]c2cc(C(=O)N3CCN(c4ccccc4OC)CC3)ccc2c1=O	.	.	.	.	54	58
CC(NC(=O)c1ccc([N+](=O)[O-])cc1Cl)C1CC2CCC1C2 (stereo not drawn)	.	.	.	.	57	66
C/C=C/c1ccc(OCC(=O)Nc2cc(S(=O)(=O)N3CCOCC3)ccc2N2CCCC2)c(OC)c1	.	.	.	.	.	/
Nc1[nH]c(C(=O)c2ccccc2)c(-c2ccc(Cl)cc2Cl)c1C(=O)c1ccc(Br)cc1	.	/	.	.	.	/
Cc1cccc(C(=O)Nc2ccc(C(=O)N/N=C/c3ccc(C)o3)cc2)c1	?	.	.	.	.	/
SMILES	Myeloid diff MLP	CRFR2-BP antag	CendR NRP1 mod	NadD block	FAS-TE inh	FAS-TE conf
O=C(Cc1ccccc1)NCC(=O)OCC(=O)c1cccc([N+](=O)[O-])c1	.	.	.	.	.	/
CCN(CC(=O)NCc1cccs1)C(=O)c1ccc(S(=O)(=O)N(C)C)cc1	.	.	.	.	.	/
CN(C)CCC1c2ccc(Cl)cc2CCc2cccnc21 (stereo not drawn) (tested in a mixture with another compound)	.	.	.	.	.	/
CC(C)(C)c1ccc(/C=N/Nc2ccc(C(=O)O)cc2)cc1	.	.	.	.	64	77
O=C(c1nn2c(C(F)(F)F)cc(-c3cccs3)nc2c1Cl)N1CCCc2ccccc21	+	.	.	.	68.2	.
O=C(N/N=C/c1ccccn1)c1ccncc1	/	.	.	.	.	/
O=C(Cn1cnc([N+](=O)[O-])n1)N/N=C/c1cc(Cl)ccc1O	.	.	.	.	79	88
CN(CCO)c1cc(Sc2nc3ccccc3s2)c2nonc2c1[N+](=O)[O-]	.	.	.	.	74	74
C[C@@H]1CCCCO[C@H](CN(C)S(=O)(=O)c2cccs2)[C@@H](C)CN([C@H](C)CO)C(=O)c2cc(NC(=O)Nc3ccc4c(c3)OCO4)ccc2O1	.	.	.	.	60	.
O=C1CC(O)(C(F)F)Oc2ccc3ccccc3c21 (stereo not drawn)	.	.	.	.	.	/
Cc1csc(N(C(=O)CCNC(=O)c2ccc([N+](=O)[O-])cc2)c2ccccc2)n1	.	.	.	.	72	78
Cc1cccc(OCC(=O)N(Cc2ccco2)c2c(N)n(Cc3ccccc3)c(=O)[nH]c2=O)c1	.	.	.	.	.	/
O=C(Nc1ccc(Nc2ccccc2)cc1)c1cc([N+](=O)[O-])ccc1Cl	.	.	.	.	59.4	48.5
N#C/C(=C\c1cccc([N+](=O)[O-])c1)C(=O)NCc1ccc(Cl)cc1	.	.	.	.	74	77
O=C(O)CNC(=O)c1ccc(NC(=O)/C(=C/c2ccccc2)NC(=O)c2ccco2)cc1	.	.	.	.	.	/
OCCN1CCN(CC(O)COc2ccc(Cl)cc2)CC1 (stereo not drawn)	.	.	.	.	.	/
Clc1ccc(-c2cn(-c3ccccc3)c3[n+]2CCS3)cc1	/	.	.	.	.	/
O=C(CSc1nc2ccccc2[nH]1)c1c[nH]c2ccccc12	.	.	.	.	.	/
COc1ccccc1-n1cc(CN2CCN(C3CCCCC3)C(CCO)C2)cn1 (stereo not drawn)	.	.	.	.	.	/
O=C1CCCN1CCCNc1nc2c(S(=O)(=O)c3ccc(Br)cc3)nnn2c2ccccc12	.	.	.	.	57	.
COc1ccc(C2SCC(=O)N2c2ccc(OC)cc2)cc1 (stereo not drawn)	.	.	.	.	.	/
O=C(NCc1ccccc1CN1CCCC1)c1cccc(N2CCCC2=O)c1	.	.	.	.	.	/

Screening results deposited in PubChem BioAssay by several laboratories.
